PubChem BioAssay (NCATS)
Records with an inconclusive call do not appear. Activity calls are given as the source filed them. Unless noted, calls follow the shape of the dose curve; as a rule, active = well fitted curve in the direction sought with a large enough effect; inconclusive = small, poorly fitted or top-dose-only effect, or another doubt; inactive = no such curve, though single readings can be large; an effect the other way counts as inactive or inconclusive.

How the values were obtained:
[1] = Cell Viability - LYMP2-001 (AID 921); settings: LYMP2-001 lymphoblastoid cell viability; series mostly up to 92.2 µM; also: nearly all actives have a fitted effect of over 70% in size; also: potency is read from the fitted curve at half-maximal effect
Summary of the method: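 CellTiter-Glo luminescence (intracellular ATP) after 24 hr compound exposure at 37 C, 2500 lymphoblastoid cells/well in complete medium. AC50 fitted with standard Hill equation; tetraoctylammonium bromide positive control.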

[2] = qHTS Assay for Identification of Small Molecule Agonists for NFkB Signaling Pathway (AID 928; calls by dose curve); settings: NFkB beta-lactamase reporter cells, blue/green ratio
Summary of the method: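 ME-180 NFkB-bla cells carry a beta-lactamase reporter under an NFkB response element. Compound plus 10 pM TNF alpha (final) was applied for 5 hrs at 37 C. After 2 hrs with LiveBLAzer substrate, 460/530 nm emission was read at 405 nm excitation.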

[3] = Confirmation and Secondary Assay for Modulators of Hemoglobin Beta Chain Splicing at IVS2 705 locus (AID 930); settings: HeLa EGFP-705 splicing reporter, GFP fluorescence, 48 h; series mostly up to 46.1 µM;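 also: HeLa cells stably expressing the EGFP-705 splicing reporter; GFP fluorescence per well restored by corrected splicing of the IVS2-705 intron in EGFP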
Summary of the method: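 Per-well GFP, captured at 1 x 8 µm resolution with 488 nm excitation, served as the read-out for HeLa EGFP-705 cells incubated 2 days with test compound versus DMSO.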

[4] = target: Pyruvate kinase (Leishmania mexicana) (UniProt Q27686); assay: qHTS Validation Assay for Inhibitors of Leishmania Mexicana Pyruvate Kinase (AID 945); also: potency is read from the fitted curve at half-maximal effect; settings: purified L. mexicana pyruvate kinase, enzyme activity, E451W mutant enzyme; series mostly up to 57.5 µM
Summary of the method: (§1)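 An endpoint luciferase assay: 0.2 nM LmPYK E451W turns over 0.5 mM PEP with 0.1 mM ADP for 1 h at room temperature, pH 7.2, before PKLight addition. Values are normalized to DMSO-only wells.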

[5] = MultiTox-Fluor Cytotoxicity Assay - LYMP1-001 - Dead Cells (AID 946); settings: LYMP1-001 lymphoblastoid cells, dead-cell protease fluorescence; series mostly up to 92.2 µM; also: potency is read from the fitted curve at half-maximal effect
Summary of the method: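 Cytotoxicity as increased dead-cell protease fluorescence (bis-AAF-R110, 485/520 nm), read 60 min after MultiTox-Fluor reagent. Human lymphoblastoid line exposed 16 h; Hill-fitted AC50, with DMSO as 0% and 15 uM tetraoctylammonium bromide as 100%.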

[6] = MultiTox-Fluor Cytotoxicity Assay - LYMP1-001 - Live Cells (AID 947); settings: LYMP1-001 lymphoblastoid cells, live-cell protease fluorescence viability; series mostly up to 92.2 µM
[7] = Cell Viability - LYMP1-002 - Assay at 16 hr (AID 948); settings: LYMP1-002 lymphoblastoid cell viability; series mostly up to 92.2 µM; also: potency is read from the fitted curve at half-maximal effect
Summary of the method: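 LYMP1-002 human lymphoblastoid cells, 2500/well; 5 hr 37 C; cpd 16 hr 37 C; CellTiter-Glo 30 min RT; luminescence (ATP). Concentration-response, Hill-fit AC50. Pos ctrl tetraoctylammonium bromide.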

[8] = target: Pyruvate kinase PKM (Homo sapiens) (UniProt P14618); assay: qHTS Assay for Activators of Human Muscle Pyruvate Kinase (AID 954; active = well fitted curve in the direction sought with a large enough effect, not every such curve was filed as active); settings: purified human muscle pyruvate kinase, luciferase-coupled luminescence, 1 h; series mostly up to 57.5 µM
Summary of the method: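 Human PKM2 activity is measured as ATP generation, detected by luciferase-coupled luminescence. The enzyme (0.1 nM) acts on 0.5 mM PEP and 0.1 mM ADP for 1 h at ambient temperature; data are normalized to uninhibited and full-inhibition wells.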

[9] = MultiTox-Fluor Cytotoxicity Assay - LYMP1-002 - Live Cells (AID 955); settings: LYMP1-002 lymphoblastoid live-cell protease fluorescence viability; series mostly up to 46.1 µM;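 also: cells exposed to compound for 16 hours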; also: potency is read from the fitted curve at half-maximal effect
Summary of the method: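 Read-out is live-cell protease activity (cell-permeant GF-AFC substrate, fluorescence Ex/Em=405/510), where a decrease indicates acute toxicity. Human lymphoblastoid cells were treated 16 hours at 37 C in a concentration series, and AC50 values came from standard Hill modelling.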

[10] = MultiTox-Fluor Cytotoxicity Assay - LYMP1-002 - Dead Cells (AID 960); settings: LYMP1-002 lymphoblastoid cells, dead-cell protease fluorescence; series mostly up to 46.1 µM; also: nearly all actives have a fitted effect of over 60% in size; also: potency is read from the fitted curve at half-maximal effect
Summary of the method: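 LYMP1-002 cells 2500/well; 5 hr 37 C pre-incubation; compound 16 hr 37 C; MultiTox-Fluor reagent 60 min RT; dead-cell fluor Ex/Em 485/520. Norm. to DMSO (0%) vs 15 uM tetraoctylammonium bromide (100%); Hill AC50.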

[11] = MultiTox-Fluor Cytotoxicity Assay - LYMP1-003 - Dead Cells (AID 961); settings: LYMP1-003 lymphoblastoid cells, dead-cell protease fluorescence; series mostly up to 92.2 µM; also: nearly all actives have a fitted effect of over 70% in size
Summary of the method: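 Dead-cell protease release, detected as bis-AAF-R110 fluorescence at 485/520 nm, was measured in LYMP1-003 cells after 16 h compound treatment at 37 C. AC50 values came from Hill-modeled qHTS curves normalized to DMSO (0%) and 15 uM tetraoctylammonium bromide (100%).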

[12] = Cell Viability - LYMP1-003 - Assay at 24 hr (AID 963); settings: LYMP1-003 lymphoblastoid cell viability; series mostly up to 92.2 µM; also: potency is read from the fitted curve at half-maximal effect
Summary of the method: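 Cells seeded at 2500/well, 5 hr at 37 C; compounds added; 24 hr at 37 C; CellTiter-Glo added, 30 min room temperature; luminescence read. Decrease in ATP taken as cytotoxicity, AC50 from Hill modelling.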

[13] = Cell Viability - LYMP2-003 (AID 965); settings: LYMP2-003 lymphoblastoid cell viability; series mostly up to 92.2 µM;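 also: cells exposed to compounds for 24 h before reading; nearly all actives have a fitted effect of over 50% in size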; also: potency is read from the fitted curve at half-maximal effect
Summary of the method: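 CellTiter-Glo luminescence (cellular ATP) after 24 h compound exposure at 37 C in complete medium; 2500 cells/well, 5 h settling beforehand. Concentration-response fitted to standard Hill equation for AC50. Tetraoctylammonium bromide served as positive control.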

[14] = Cell Viability - LYMP2-004 (AID 966); settings: LYMP2-004 lymphoblastoid cell viability, qHTS; series mostly up to 92.2 µM; also: nearly all actives have a fitted effect of over 65% in size; also: potency is read from the fitted curve at half-maximal effect
Summary of the method: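 Cells seeded 2500/well, rested 5 hr at 37 C, dosed across a concentration series, incubated 24 hr at 37 C, then CellTiter-Glo added for 30 min at room temperature and luminescence read. Hill fitting gave AC50.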

[15] = Cell Viability - LYMP2-005 (AID 967); settings: LYMP2-005 lymphoblastoid cell viability; series mostly up to 92.2 µM
Summary of the method: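 Steps: seed 2500 LYMP2-005 cells/well, incubate 5 h at 37 C, add compound, incubate 24 h at 37 C, add CellTiter-Glo, wait 30 min at RT, read luminescence. Concentration-response data fitted to Hill equation for AC50.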

[16] = target: Muscarinic acetylcholine receptor M1 (Rattus norvegicus) (UniProt P08482); assay: qHTS Assay for Antagonists of Acetylcholine Muscarinic M1 Receptor: Kinetic Measurement of Intracellular Calcium Response (AID 943); settings: M1-expressing cells, kinetic intracellular calcium fluorescence; series mostly up to 35.3 µM;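 also: Fluo-4 calcium signal as peak divided by basal fluorescence over 4 min; nearly all actives have a fitted effect of over 75% in size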
Summary of the method: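 Rat M1-CHO cells, 2000/well, overnight → Fluo-4 no-wash dye with probenecid, 1 h 37C → compound 10 min, room temp → basal read 6 s → carbachol EC80 (100 nM) → 4 min kinetic read; peak/basal.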

[17] = target: Muscarinic acetylcholine receptor M1 (Rattus norvegicus) (UniProt P08482); assay: qHTS Assay for Antagonists of Acetylcholine Muscarinic M1 Receptor: Measurement of IP-One Response (AID 944); settings: CHO-M1 cells, IP-One HTRF, antagonist mode; series mostly up to 46.1 µM; also: nearly all actives have a fitted effect of over 75% in size
Summary of the method: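 M1-CHO (rat), 2000 cells/well, overnight recovery; cpd 10 min; carbachol EC80 (200 nM), 30 min, HEPES buffer + 50 mM LiCl pH 7.4; IP-One HTRF, Ex 337, Em 620/665 nm.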

[18] = target: Pyruvate kinase (Leishmania mexicana) (UniProt Q27686); assay: qHTS Validation Assay for Activators of Leishmania Mexicana Pyruvate Kinase (AID 959); settings: purified L. mexicana pyruvate kinase, enzyme activity; series mostly up to 57.5 µM
Summary of the method: as §1

[19] = qHTS Assay for Identification of Small Molecule Antagonists for Thrombopoietin (TPO) Signaling Pathway (AID 918); settings: TPO-dependent cell signaling reporter, antagonist mode; also: potency is read from the fitted curve at half-maximal effect; nearly all actives have a fitted effect of over 60% in size
Summary of the method: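 Ba/F3 (murine, hTPO-R, GPIIb-luc reporter); overnight IL-3 withdrawal; cpd + TPO 26 pM final (EC50); 24 h 37 C/5% CO2; Steadylite luminescence after 10 min RT.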

[20] = target: Pyruvate kinase PKM (Homo sapiens) (UniProt P14618); assay: qHTS Assay for Inhibitors of Human Muscle Pyruvate Kinase (AID 958); settings: purified human PKM enzyme activity
Summary of the method: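 ATP production by PKM2 detected via luciferase luminescence after 1 h room-temperature reaction (0.1 nM enzyme, PEP at Km 0.5 mM, ADP 0.1 mM, pH 7.2 imidazole buffer). Inhibition scaled to no-enzyme control; activation referenced to 0.3 nM enzyme wells.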

Measured: Potency

Chain of Pyruvate kinase PKM (Homo sapiens) (P14618 whole entry, looked up): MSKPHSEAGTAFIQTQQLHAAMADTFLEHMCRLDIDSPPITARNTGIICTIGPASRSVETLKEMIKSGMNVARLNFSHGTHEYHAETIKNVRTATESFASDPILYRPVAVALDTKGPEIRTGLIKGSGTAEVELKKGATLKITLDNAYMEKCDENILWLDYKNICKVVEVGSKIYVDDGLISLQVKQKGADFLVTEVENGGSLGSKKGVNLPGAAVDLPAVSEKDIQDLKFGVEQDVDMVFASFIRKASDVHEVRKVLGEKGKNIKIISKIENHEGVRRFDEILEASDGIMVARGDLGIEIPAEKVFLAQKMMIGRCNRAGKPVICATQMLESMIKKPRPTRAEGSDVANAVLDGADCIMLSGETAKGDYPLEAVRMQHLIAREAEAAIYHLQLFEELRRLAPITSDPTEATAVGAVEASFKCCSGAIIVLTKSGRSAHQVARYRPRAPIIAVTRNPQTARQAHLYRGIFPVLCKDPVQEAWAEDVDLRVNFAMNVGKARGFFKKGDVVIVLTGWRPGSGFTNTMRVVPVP
Chain of Muscarinic acetylcholine receptor M1 (Rattus norvegicus) (P08482 whole entry, looked up): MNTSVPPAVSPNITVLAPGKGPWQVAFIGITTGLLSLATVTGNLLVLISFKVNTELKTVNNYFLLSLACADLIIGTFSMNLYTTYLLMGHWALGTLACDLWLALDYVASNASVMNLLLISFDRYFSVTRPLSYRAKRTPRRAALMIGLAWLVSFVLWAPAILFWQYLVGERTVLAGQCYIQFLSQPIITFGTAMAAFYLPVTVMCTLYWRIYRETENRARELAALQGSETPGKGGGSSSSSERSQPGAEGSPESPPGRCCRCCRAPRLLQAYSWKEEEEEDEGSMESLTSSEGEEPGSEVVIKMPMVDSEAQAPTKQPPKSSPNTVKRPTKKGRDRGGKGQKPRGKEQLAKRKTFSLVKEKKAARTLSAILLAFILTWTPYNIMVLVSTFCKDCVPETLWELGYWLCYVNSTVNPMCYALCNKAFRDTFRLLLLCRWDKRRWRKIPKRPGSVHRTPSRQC
Chain of Pyruvate kinase (Leishmania mexicana) (Q27686 2-499 E452W): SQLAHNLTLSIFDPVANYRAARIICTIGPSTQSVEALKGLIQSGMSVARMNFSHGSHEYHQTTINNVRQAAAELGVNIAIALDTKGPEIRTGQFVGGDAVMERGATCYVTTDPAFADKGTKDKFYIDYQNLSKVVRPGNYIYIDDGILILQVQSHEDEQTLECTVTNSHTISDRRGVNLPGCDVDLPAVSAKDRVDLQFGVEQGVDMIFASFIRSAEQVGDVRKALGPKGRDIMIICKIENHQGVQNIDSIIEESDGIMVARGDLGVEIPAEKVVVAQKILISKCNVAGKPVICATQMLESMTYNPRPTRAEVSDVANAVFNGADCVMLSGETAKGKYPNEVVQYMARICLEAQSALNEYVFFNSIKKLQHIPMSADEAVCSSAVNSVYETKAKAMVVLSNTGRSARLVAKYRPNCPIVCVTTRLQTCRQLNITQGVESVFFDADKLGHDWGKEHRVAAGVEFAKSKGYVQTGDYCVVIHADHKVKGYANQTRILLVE

CCCNC(=O)NS(=O)(=O)c1ccc(Cl)cc1
active: [2] 0.447 µM
not listed: [16] | [17] | [18] | [19] | [20]
inactive: all other assays above

CCn1cc(C(=O)O)c(=O)c2ccc(C)nc21
not listed: [2] | [4] | [8] | [16] | [17] | [18] | [19] | [20]
inactive: all other assays above

O=c1cc(-c2ccc(O)cc2)oc2cc(O)cc(O)c12
inactive: [1] | [16] | [17] | [8] | [18] | [10] | [12] | [13] | [14] | [15]
active: [4] 12.6 µM | [5] 79.4 µM

O=c1cc(-c2ccccc2)oc2cc(O)cc(O)c12
inactive: [3]

CC1=C(/C=C/C(C)=C/C=C/C(C)=C/C(=O)Nc2ccc(O)cc2)C(C)(C)CCC1
inactive: [16] | [17] | [4] | [8]
active: [19] 10 µM | [1] 39.8 µM | [5] 79.4 µM | [7] 50.1 µM | [9] 25.1 µM | [10] 31.6 µM | [12] 50.1 µM | [13] 39.8 µM | [14] 39.8 µM

O=C(O)c1cc(O)c2c(c1)C(=O)c1cccc(O)c1C2=O
inactive: [1] | [5] | [6] | [7] | [9] | [10] | [11] | [12] | [13] | [14] | [15]

COCCCCC(=NOCCN)c1ccc(C(F)(F)F)cc1
inactive: [16] | [17] | [4] | [8]

C[N+](C)(C)CCCCCC[N+](C)(C)C
inactive: [3] | [16] | [17] | [4] | [8]

CCN1CCC[C@H]1CNC(=O)c1cc(S(N)(=O)=O)ccc1OC
inactive: [4] | [8]

COc1ccc(-c2coc3cc(O)ccc3c2=O)cc1
inactive: [3]

COc1ccc(C2Sc3ccccc3N(CCN(C)C)C(=O)C2OC(C)=O)cc1 (configuration not stated)
inactive: [3]

CCN(CC)CCNC(=O)c1ccc(N)cc1
inactive: [3] | [17] | [4] | [8]

COc1ccccc1N1CCN(CCCNc2cc(=O)n(C)c(=O)n2C)CC1
inactive: [3] | [4] | [8]

CC(C)NCC(O)COc1cccc2[nH]ccc12 (configuration not stated)
inactive: [3] | [4] | [8]

CC(=O)N[C@@H](CS)C(=O)O
inactive: [16] | [4] | [8]

COc1ccc(-c2coc3cc(O)cc(O)c3c2=O)cc1
inactive: [3]

CCN(CC)CCOC(=O)c1ccc(N)cc1
inactive: [3] | [4] | [8]

NCCS
inactive: [3] | [16] | [17] | [4] | [8]

c1ccc2c(Cc3c[nH]c4ccccc34)c[nH]c2c1
inactive: [3]

CC(=O)CCCCn1c(=O)c2c(ncn2C)n(C)c1=O
inactive: [3] | [17] | [4] | [8]

COc1cccc(-c2cc(=O)c3ccccc3o2)c1N
active: [4] 12.6 µM | [20] 15.8 µM
inactive: [17] | [8] | [18]

CC(C)OC(=O)C(C)(C)Oc1ccc(C(=O)c2ccc(Cl)cc2)cc1
inactive: [3] | [8]

COc1ccc(Cc2nccc3cc(OC)c(OC)cc23)cc1OC
inactive: [4] | [8]

NC(N)=Nc1nc(CSCC/C(N)=N/S(N)(=O)=O)cs1
inactive: [4] | [8]

O=C(O)CCc1nc(-c2ccccc2)c(-c2ccccc2)o1
inactive: [3] | [4] | [8]

Clc1ccc(Cn2c(CN3CCCC3)nc3ccccc32)cc1
inactive: [17] | [4] | [8]

O=C1NCC2(CCN(CCc3ccccc3)CC2)O1
inactive: [3] | [4] | [8]

CCN(CC)C(=O)c1ccc(O)c(OC)c1
inactive: [16] | [17] | [4] | [8]

C[N+](C)(C)CC(=O)O
inactive: [16] | [17] | [4] | [8]
